# This is one part of a sample in which hits are shown more often than they occur.
# CtBP-E1A blk: inhibitors of CtBP/E1A interaction | AlphaScreen GST-E1A/His-CtBP binding, 1536-well; stronger effect = lower value | activity change, % (concentration not given with the values) | hit rate 0.49% among 340,000 | AID 651724
#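 Steps: dispense buffer (Tris pH 8.0, NaCl 300 mM, TCEP 1 mM, BSA, Tween 20); add 5X protein mix (GST-E1A, His-CtBP, 125 nM each); pin 23 nL compound; 2 h at 37 °C, dark; add 5X beads (50 ug/mL); 1 h; read.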
# KDM4E inh: JMJD2E (human) inhibition. B2RXH2. Potency, µM (doses to about 57.1 µM), inactives show at the top dose activity change, negative = inhibition, hits mostly inhibitors. hit rate 1.6% among 230,000. JMJD2E catalytic domain, FDH-coupled NADH fluorescence (FDH is formaldehyde dehydrogenase). AID 2147; active = well fitted inhibition curve with a large enough effect, not every such curve was filed as active; inconclusive = small, poorly fitted or top-dose-only effect, or another doubt; inactive = no such curve, though single readings can be large or run the other way;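 note: potency is the fitted concentration of half-maximal effect; 0% = wells with enzyme and -100% = buffer wells without enzyme; nearly all actives have a fitted effect of over 50% in size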
# Target sequence (B2RXH2 1-337 limits assumed): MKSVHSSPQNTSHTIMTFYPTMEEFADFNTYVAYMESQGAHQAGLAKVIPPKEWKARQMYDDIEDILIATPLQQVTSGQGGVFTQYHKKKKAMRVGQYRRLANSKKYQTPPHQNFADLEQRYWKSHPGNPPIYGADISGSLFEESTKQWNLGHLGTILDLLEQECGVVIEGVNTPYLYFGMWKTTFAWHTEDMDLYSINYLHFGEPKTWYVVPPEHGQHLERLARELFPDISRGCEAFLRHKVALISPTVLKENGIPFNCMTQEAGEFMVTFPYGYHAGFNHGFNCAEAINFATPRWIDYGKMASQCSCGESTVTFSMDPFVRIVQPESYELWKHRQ
# L3MBTL1 inh: L3MBTL1 (human) inhibition; hit rate 0.66% among 230,000; AID 485360; Potency, µM (highest dose often 57.1 µM), without a hit: at the highest dose activity, negative = inhibition, most hits filed as inhibitors; Q9Y468; AlphaScreen L3MBTL1–H3K9me1 peptide binding; active = well fitted inhibition curve with a large enough effect; inconclusive = small, poorly fitted or top-dose-only effect; inactive = no such curve, though single readings can be large or run the other way; note: potency is the fitted concentration of half-maximal effect; nearly all actives have a fitted effect of over 60% in size
#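 AlphaScreen proximity signal between nickel-chelate acceptor and streptavidin donor beads (final 10 ug/mL) reports binding of 50 nM L3MBTL1 to 75 nM biotin-H3 K9me1 peptide; complex incubated with compounds 30 min at room temperature; cefsulodin titration as control.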
# Six1-Eya2 inh: blocks human Six1 binding to Eya2 | Q15475+O00167 | AlphaScreen GST-Six1/His-Eya2 binding, biochemical; stronger effect = lower value | activity change, % (test concentration not listed) | hit rate 0.56% among 360,000
#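 Homogeneous AlphaScreen proximity assay pairing GST-Six1 with His-tagged Eya2 (added as 5X mix: 250 nM and 500 nM) in 50 mM Tris pH 8.0, 300 mM NaCl, 1 mM TCEP. Glutathione donor and nickel acceptor beads; 1 h, 37 °C, dark.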
# Starred values were filed as active, the others as inactive; ? = inconclusive; / = not tested or not shown; ! = a repeat was not active; [ ] = dose if it differs, or a comment. Cut-off read from the data, not from the text of the source, unless noted: active = activity change below about -65%; inconclusive = mostly about -30% to -63%; inactive = weaker than that. Unless noted, % is set by controls: 0 for no effect and ±100 for the full control effect.
SMILES,CtBP-E1A blk,KDM4E inh,L3MBTL1 inh,Six1-Eya2 inh
C/C(CC(=O)Nc1ccc([N+](=O)[O-])cc1)=N/NC(=O)C1C2CCCCC21 (stereo not drawn),-15,-3%,/,-10
Oc1cc(-c2ccncc2)cc2cccnc12,/,/,7.1µM*,/
COc1ccccc1-c1cc(=O)c2cc(O)ccc2o1,/,-5%,/,/
c1ccc(-c2cnc(-c3ccccc3)nn2)cc1,0,/,/,5
O=C(CN(Cc1ccccc1)S(=O)(=O)c1ccc2c(c1)OCCO2)N/N=C/c1ccc(F)cc1,2,-8%,-10%,-27
O=C(Nc1nc2ccccc2[nH]1)Nc1ccccc1F,3,/,/,10
C[C@H]1Cc2c(-c3ccccc3)nc3c(c2CO1)CN(S(=O)(=O)c1ccc2c(c1)OCCN2C)CC3,/,-1%[11.4 µM],/,/
Nc1c(C(=O)O)ccc2c1C(=O)c1ccccc1C2=O,?,3%,-21%,-28
COc1cc(/C=C2\CC/C(=C\c3cc(OC)c(O)c(OC)c3)C2=O)cc(OC)c1O,-5,?,28µM*,-8
COc1ccc(-c2csc(N(CCCN(C)C)C(=O)c3ccccc3C)n2)cc1,?,/,35µM*,-29
O=C(NCCCCNC(=O)c1ccccc1Br)c1ccccc1Br,-1,/,/,-2
CCOc1ccc(-n2nc(C(=O)NC3CCCCC3)c3ccccc3c2=O)cc1,8,/,/,2
COc1ccccc1CNC(=O)COC(=O)C1CCN(S(=O)(=O)c2c(Cl)cccc2Cl)CC1,7,/,/,-2
CCn1ccnc1CNCc1cn(-c2cc(C)ccc2C)nc1-c1ccccc1,/,4%,?,-82*
Cc1nn(-c2ccccc2)c2c1C(c1ccc([N+](=O)[O-])cc1)C(C#N)=C(N)O2 (stereo not drawn),/,18µM*,-16%,-14
CC(=O)NC1CCCN(O)C(=O)/C=C(\C)CCOC(=O)C(NC(C)=O)CCCN(O)C(=O)/C=C(\C)CCOC(=O)C(NC(C)=O)CCCN(O)C(=O)/C=C(\C)CCOC1=O (stereo not drawn),20,7.9µM*,26%,16
Cc1ccc(NC2=C(Cl)C(=O)c3ccccc3C2=O)cc1,11,2%,-6%,-10
CCN(CC)c1ccc(NC2CC(=O)N(CCc3ccc(OC)cc3)C2=O)cc1 (stereo not drawn),-18,13µM*,/,?
O=C(/C=C\c1ccco1)Oc1cccc2cccnc12,-74*,-21%,/,-76*
COc1ccc(C(NC(C)=O)c2cc(Cl)c3cccnc3c2O)cc1 (stereo not drawn),-93*,/,0%[2.29 µM],-83*
O=C(Oc1ccc(C(=S)N2CCC(O)CC2)cc1)c1ccc(Cl)cc1,-84*,-1%,1%[11.4 µM],-90*
Cc1cn([C@H]2C[C@H](O)[C@@H](CNCc3cccn3-c3nccs3)O2)c(=O)[nH]c1=O,-1,/,/,5
COC(=O)CCCC1=CC2=C(c3ccccc3)C(=O)C(C)(OC(=O)C3CCCC3)C(=O)C2=CN1CC1CC1 (stereo not drawn),/,11µM*!,/,-11
CCOC(=O)c1cc(-c2ccc(/C=C3/C(=O)NC(=O)C(C#N)=C3C)o2)ccc1Cl,-8,?,?,-27
CC1(C)OC2OC(C(=O)N/N=C/c3cc(Br)ccc3O)C3OC(C)(C)OC3C2O1 (stereo not drawn),-90*,28µM*,3%,-82*
SMILES,CtBP-E1A blk,KDM4E inh,L3MBTL1 inh,Six1-Eya2 inh
COCCN=c1scc(-c2ccco2)n1/N=C/c1ccc(O)c(O)c1O,-79*,22µM*,1.4µM*,-84*
CCc1cc(=O)oc2cc(C)c(CN3CCCC(C)C3)c(O)c12 (stereo not drawn),2,?,11µM*,-24
COc1cnc(-c2ccccn2)nc1Sc1ccc(F)cc1,-72*,4%,?,?
COCCN=c1scc(-c2cccs2)n1/N=C(\C)c1ccco1,-5,0%,?,?
Cn1c(=O)[nH]c(=O)c2c1nc(N1CCOCC1)n2CCc1ccccc1,0,6%,2%,-4
Cn1cccc1/C=N/NC(=O)Cc1ccccc1,-18,-12%,/,-8
Cc1nc(N)sc1-c1csc(Nc2cc(N(C)C)ccc2Cl)n1,?,/,/,-73*
COc1ccc(S(=O)(=O)N2CCC(C(=O)NCCC(=O)Nc3cccc(Cl)c3)CC2)cc1,-4,/,/,-1
CC(C)C[C@@H](CC(=O)N[C@@H](CCCN)CC(=O)N[C@@H]1CCNC[C@H]1C(=O)N[C@H](CC(=O)N[C@@H](CCC(=O)O)CC(=O)O)Cc1ccccc1)NC(=O)[C@@H]1CCCC[C@H]1N,/,-12%,/,/
Cc1cc(C(=O)c2ccccc2)cc(C)c1O,-23,/,/,-86*
CCOc1ccc2nc(N=NC3=C(O)CC(C)(C)CC3=O)sc2c1,1,22µM*,/,-4
Cc1ccccc1NC(=O)/C(=C/c1ccccc1)c1ccccc1,3,-5%,12%,16
Cc1nc(/C(=N/O)C(N)=O)cs1,-22,6%,-23%,-13
COc1ccccc1/C=N/NC(=O)c1ccccc1Cl,3,-6%,/,14
CCN(CC)S(=O)(=O)c1ccc(N/N=C(\C)c2ccc(OC)cc2O)nc1,/,32µM*,/,?
CCOC(=O)c1ccc(NC(=S)N(CCCN2CCN(CC)CC2)Cc2ccco2)cc1,5,-4%,5%,1
COc1cc2c(cc1OC)-c1cc(Nc3cccc(F)c3)nc(=O)n1CC2,-10,/,/,-79*
O=C1C(=Cc2cn(-c3ccccc3)nc2-c2ccc(OCc3ccccc3)cc2)SC(=S)N1CCS(=O)(=O)O,-19,/,/,-74*
CCN(C(=O)COC(=O)/C=C/c1c(C)nn(-c2ccccc2)c1C)C1CCS(=O)(=O)C1 (stereo not drawn),-71*,7%,/,-7
Cc1n[nH]c(=S)n(/N=C/c2ccccn2)c1=O,-87*,-14%,21%,-79*
COc1ccc(C(CCNCc2ccc(N(C)C)cc2)c2ccccc2OC)cc1 (stereo not drawn),-75*,/,/,-74*
CC(=O)N1N=C(c2ccccc2)OC1c1ccc([N+](=O)[O-])s1 (stereo not drawn),-29,14µM*,/,?
O=C(CNC(=O)c1ccncc1)N/N=C/c1ccc(O)cc1O,/,20µM*,-29%,-90*
Cc1cccc(N2CCN(S(=O)(=O)c3ccc4c(c3)CCCN4C(=O)C3CCC3)CC2)c1C,-8,/,/,-12
CN(C)CCNc1ccc2nnn3c4ccc(O)cc4c(=O)c1c23,0,/,/,-77*
COc1cccc(N=Nc2c(N)[nH][nH]c2=O)c1,-15,6%,-8%,-16
CC(=O)NNC(=O)c1sc(=S)n2c1[nH]c(=O)c1sccc12,?,41%,6%,-65*
C[C@@H]1CN=C2N(CCNC(=O)CCC3CCCCC3)[C@H](Cc3ccc(O)cc3)CN21,2,-10%,3%,4
CC(C)(C)OC(=O)C1=NOC2(C=CC(=O)C=C2)C1,/,-11%,/,/

# Bioassay records from PubChem.
